SRC1 inh = human NCOA1 inhibition; Q15788; HEK293 GAL4-SRC1 luciferase reporter, luminescence; inhibition, % at 3.6 µM; 360,000 compounds, 0.12% hits;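 active = inhibition above the campaign mean plus 3 SD, with each screening campaign given its own cutoff, cut at about 60% in these data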;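 note: 0% = DMSO treated cells and 100% = gossypol at 36 µM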
NCOA3 inh = inhibits human SRC3 coactivator | 360,000 compounds, 0.17% hits | inhibition, % at 3.6 µM | Q9Y6Q9 | HEK293 GAL4-SRC3 luciferase reporter, luminescence | AID 588352;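 active = inhibition above a per-campaign cutoff, the mean of all compounds plus 3 SD, cut at about 60% in these data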;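 note: 0% = DMSO-treated cells and 100% = gossypol-treated cells at 36 µM; higher means less SRC3-driven luciferase light from the GAL4 reporter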
NR2F2 inh = blocks human COUP-TFII nuclear receptor. HEK293T NGFI-A luciferase reporter, luminescence. 370,000 compounds, 0.7% hits. P24468. inhibition, % at 8.6 µM. AID 686940;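 active = inhibition above a per-plate cutoff, mean inhibition of test wells between control levels plus 3 SD, cut at about 38% in these data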;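 note: cells cotransfected with COUP-TFII expression vector driving the NGFI-A reporter; 0% = median of COUP-TF2 test wells and 100% = reporter-only cells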
NR5A2 inv ag = inverse agonists of human LRH-1 (NR5A2) | O00482 | HEK293T StAR-luciferase reporter, LRH-1 transfected, 24 h | inhibition, % at 3.6 µM | 360,000 compounds, 0.13% hits;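 active = inhibition above the mean inhibition of all tested compounds plus 3 SD, cut at about 73% in these data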;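 note: 0% = DMSO wells and 100% = reporter-only cells lacking LRH-1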
SRC2 inh = inhibits human steroid receptor coactivator 2 | Q15596 | HEK293 GAL4-SRC2 luciferase reporter, luminescence | inhibition, % at 9 µM | 370,000 compounds, 0.17% hits | AID 651957;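 active = inhibition above the mean inhibition of all tested compounds plus 3 SD, set per campaign, cut at about 52% in these data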;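 note: 0% = DMSO treated cells and 100% = cells given Gossypol at 36 µM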
Target sequence (Q15596 whole entry, looked up, the tested form may be a part): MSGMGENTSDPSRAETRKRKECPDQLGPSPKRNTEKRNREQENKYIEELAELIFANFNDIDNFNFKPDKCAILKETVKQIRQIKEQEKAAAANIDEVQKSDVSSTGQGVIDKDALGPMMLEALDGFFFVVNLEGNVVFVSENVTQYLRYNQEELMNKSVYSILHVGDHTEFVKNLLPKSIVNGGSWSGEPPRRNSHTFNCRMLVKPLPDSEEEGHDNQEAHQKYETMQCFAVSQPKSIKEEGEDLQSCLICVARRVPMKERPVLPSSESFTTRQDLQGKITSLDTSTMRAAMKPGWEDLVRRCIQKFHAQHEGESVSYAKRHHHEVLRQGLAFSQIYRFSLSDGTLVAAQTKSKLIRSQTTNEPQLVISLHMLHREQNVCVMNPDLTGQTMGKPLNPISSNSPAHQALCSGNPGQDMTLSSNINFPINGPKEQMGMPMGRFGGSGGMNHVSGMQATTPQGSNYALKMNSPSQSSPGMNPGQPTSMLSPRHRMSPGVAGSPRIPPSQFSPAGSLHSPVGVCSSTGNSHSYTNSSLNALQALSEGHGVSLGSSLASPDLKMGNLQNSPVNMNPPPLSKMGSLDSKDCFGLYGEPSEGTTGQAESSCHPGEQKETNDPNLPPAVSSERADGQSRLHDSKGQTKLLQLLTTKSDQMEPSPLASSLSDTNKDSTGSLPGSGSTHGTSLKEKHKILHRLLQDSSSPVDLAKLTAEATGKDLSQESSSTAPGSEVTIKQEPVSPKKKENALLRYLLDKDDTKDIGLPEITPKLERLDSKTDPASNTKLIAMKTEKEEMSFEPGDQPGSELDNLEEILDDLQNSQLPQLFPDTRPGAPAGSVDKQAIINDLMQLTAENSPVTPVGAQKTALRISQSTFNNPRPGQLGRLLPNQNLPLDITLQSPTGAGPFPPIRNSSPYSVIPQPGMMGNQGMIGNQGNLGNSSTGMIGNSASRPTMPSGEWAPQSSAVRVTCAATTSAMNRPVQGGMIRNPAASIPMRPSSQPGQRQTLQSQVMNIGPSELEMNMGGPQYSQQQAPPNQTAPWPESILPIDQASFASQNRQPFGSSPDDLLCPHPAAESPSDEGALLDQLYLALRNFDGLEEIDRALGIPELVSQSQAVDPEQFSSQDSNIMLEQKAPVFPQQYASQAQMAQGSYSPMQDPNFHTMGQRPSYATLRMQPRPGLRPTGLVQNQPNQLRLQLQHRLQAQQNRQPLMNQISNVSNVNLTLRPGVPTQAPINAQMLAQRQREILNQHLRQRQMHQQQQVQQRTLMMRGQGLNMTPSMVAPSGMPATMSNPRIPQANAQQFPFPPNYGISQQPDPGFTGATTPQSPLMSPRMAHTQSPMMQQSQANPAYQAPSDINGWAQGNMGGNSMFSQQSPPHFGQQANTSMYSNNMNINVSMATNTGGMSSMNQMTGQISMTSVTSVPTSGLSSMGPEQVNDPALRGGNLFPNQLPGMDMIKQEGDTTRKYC
Numbers without * were called inactive; nt = no result shown. An excerpt weighted towards active compounds, which were near 0.81% of everything screened.

SMILES	SRC1 inh	NCOA3 inh	NR2F2 inh	NR5A2 inv ag	SRC2 inh
NNC(=O)COc1ccc(-c2nccc(-c3ccc(F)cc3)n2)cc1	-32	-3	15	13	53*
CCOC(=O)C1CCN(C(=O)CCc2c(C)nc3cc(-c4ccccc4)nn3c2C)CC1	-2	-3	8	8	50
Cc1cc(NC(=O)Cc2cn(C)c3ccccc23)ccc1Oc1cccnc1	nt	nt	0	nt	-3
COc1ccc(C(=O)Nc2cccc(S(=O)(=O)N(C)C)c2)cc1S(=O)(=O)N1CCOCC1	16	23	-7	21	7
Cc1ccc(C(C)C)c(OCc2ccc(C(=O)N/N=C/c3ccc(O)cc3O)cc2)c1	67*	70*	13	45	64*
CCCCc1ccc2nc(NC(=O)c3ccc(Br)o3)sc2c1	nt	nt	-33	nt	nt
O=C(NCC(c1ccccc1)c1ccccc1)[C@H](Cc1ccccc1)NC1(C(=O)NC2CCCCC2)CCCCCC1	nt	nt	23	nt	nt
CCN(C(=O)CC(C)C)c1nnc(Cn2nnc3ccccc32)s1	-4	0	29	0	-19
CC(=O)N(Cc1cc2c(C)cc(C)cc2[nH]c1=O)C1CCCCC1	-2	20	6	16	-2
CCCCCNCc1ccc(Cl)cc1	-8	20	-3	-9	-5
CN(C)S(=O)(=O)c1cccc(C(=O)NC2CCCc3ccccc32)c1 (centres undefined)	-17	5	19	-8	8
O=S(=O)(c1ccc(Cl)cc1)N1CCCC1c1nc(-c2ccc(Cl)cc2)no1 (centres undefined)	-3	7	3	-1	95*
COc1ccc(CCNC(=O)c2nnn(-c3ccc4c(c3)OCCO4)c2N)cc1OC	58	58	93*	48	55*
CN(Cc1ccc(F)cc1)C(=O)c1cccc(S(=O)(=O)NCc2ccccc2)c1	3	-10	11	5	-18
CCC(=O)Nc1ccc(NC(=O)c2oc3ccccc3c2C)cc1	24	11	4	20	58*
CC(=O)Nc1cccc(OCC(O)Cn2c(C)nc3ccccc32)c1 (centres undefined)	10	21	1	9	0
c1ccc(CN2CCN(c3ncnc4c3[nH]c3ccccc34)CC2)cc1	-1	35	74*	37	20
O=C(Nc1nc(-c2ccccc2)cs1)C1CCCN(S(=O)(=O)c2ccccc2)C1 (centres undefined)	26	38	44*	45	8
Cc1ccccc1NC1=C/C(=N\S(=O)(=O)c2cccs2)c2ccccc2C1=O	80*	88*	-4	-3	-20
C[C@H]1CCC/C=C/[C@@H]2C[C@H](O)C[C@H]2[C@H](O)[C@H](S(=O)c2ccc(O)cc2)CC(=O)O1 (some centres undefined)	2	63*	51*	79*	-30
O=C(Nc1ccccc1Cl)N1CCCN(c2nc(-c3ccccc3)ns2)CC1	16	20	9	-16	24
O=C(COc1ccc(Br)cc1Cl)NC1CCCCC1	-102	-61	-7	-37	-22
O=C1CCC2S/C(=C/Nc3ccc(C(F)(F)F)cc3)C(=O)N12 (centres undefined)	33	31	32	10	72*
C=CCN1C(=O)[C@@H](CC(=O)NCc2ccc(OC)c(OC)c2)[C@]2(C(=O)OC)CCCCC=C12	nt	nt	2	nt	-10
COc1ccc(NC(=O)C2(C)Cc3c(-c4cccc(C(F)(F)F)c4)ccnc3O2)cn1 (centres undefined)	10	5	21	-4	71*
SMILES	SRC1 inh	NCOA3 inh	NR2F2 inh	NR5A2 inv ag	SRC2 inh
COc1ccc(-c2cn[nH]c2-c2ccc(O)cc2O)cc1	55	48	19	9	54*
C=CC[n+]1ccc(/C=C2\C=Cc3cc(C)ccc3N2CC)c2ccccc21	51	73*	nt	86*	nt
CC1=NN(c2nc3ccccc3[nH]2)C(=O)/C1=C/N(C)C	-15	4	nt	-4	nt
CCCCCCCCCCCCCCCC[n+]1ccc(/C=N/O)cc1	-8	17	38*	-2	-17
O=C(NC1CCCCN(Cc2cccc(Cl)c2)C1=O)c1cccs1 (centres undefined)	nt	nt	-44	nt	-1
OC(c1ccc(F)c(F)c1)c1nc(-c2ccncc2)cs1 (centres undefined)	8	0	25	26	-3
Cc1cc(C(=O)N2CCN(c3ccccn3)CC2)no1	11	89*	1	1	2
N#Cc1cc2c(nc1SC1CC(=O)N(c3ccccc3)C1=O)CCC2 (centres undefined)	59	77*	nt	37	nt
NNC(=O)c1cc2ccccc2cc1O	55	62*	27	25	71*
COc1ccc2sc(N(CCCN(C)C)C(=O)c3nc4ccccc4s3)nc2c1	-29	-36	-9	-10	-19
O=C(NC1CCCCC1)C(c1cccnc1)N(C(=O)CCl)c1cccc(Cl)c1 (centres undefined)	37	69*	3	-27	57*
COc1ccc(C(=O)NCCNc2nc3cc(C)cc(C)c3cc2C#N)c(OC)c1	nt	nt	10	30	77*
COc1cccc([C@H]2NC(=O)C/C=C/[C@@H](C)[C@@H](c3cccc(OC)c3)NC(=O)C/C=C/[C@H]2C)c1	nt	nt	0	nt	-6
COc1cccc(CNC(=S)OC2CCC23CCC(c2ccccc2)CC3)c1 (centres undefined)	nt	nt	5	nt	29
COc1cccc2c1C(=O)c1c(O)c3c(c(O)c1C2=O)C[C@@](O)(C(=O)CO)C[C@@H]3O[C@H]1C[C@H](N)[C@H](O)[C@H](C)O1	-38	55	-8	98*	-270
COc1ccccc1C(=O)N(CCC1CCCN1C)c1nc2ccccc2s1 (centres undefined)	54	63*	58*	52	40
COC(=O)[C@]12C[C@H](CC(=O)N3CCSCC3)C(=O)N(CCC3=CCCCC3)C1=C[C@H](C1CCCC1)O[C@@H]2C	nt	nt	19	nt	-6
O=C(CCN1C(=O)S/C(=C\c2ccccc2)C1=O)N1CCCCC1	-34	-7	-9	-26	-8
CC(=O)N(Cc1ccc(F)cc1)C1=C(NCc2ccccc2)C(=O)c2ccccc2C1=O	24	63*	nt	40	nt
O=C(NC1CCCCC1)C(c1cccnc1)N(C(=O)CCl)c1ccccc1Cl (centres undefined)	51	59	9	58	59*
Cc1cccc(C)c1NC(=O)CN(C)C(=O)c1cccc(S(=O)(=O)N2CCN(c3ccc(F)cc3)CC2)c1	10	24	20	14	22
COc1ccc(-c2nc3ccccc3n2Cc2ccc(C)cc2)cc1	-23	-24	3	-7	-16
COc1ccc(C(=O)N/N=C/c2cc(Br)ccc2O)cc1OC	34	64*	-17	20	18
Cc1ccc2[nH]c3c(c2c1)CCCC3C(N)=O (centres undefined)	-3	9	-9	12	-19

Screening results: PubChem BioAssay, The Scripps Research Institute Molecular Screening Center
